# This is a sample that favours compounds with a hit; in the whole collection about 4.5% have one here.
# PfHsp40 yeast – rescue of yeast from PfHsp40 toxicity, primary screen, S. cerevisiae, ATP luminescence; growth rescue, % at 12.5 µM; 340,000 tested, 0.68% active; S. cerevisiae expressing PfHsp40, growth rescue; in the data active = growth rescue above about 28%, passing the limit was not always enough;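 note: yeast W303a lacking pdr1 and pdr3 grown in galactose medium; growth measured after three days at 30 °C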
# Mtb FBA inh – Mtb FBA enzyme inhibitors, primary screen, biochemical, fluorescence, strain H37Rv; purified M. tuberculosis FBA, fluorescence read-out; inhibition, % at 1 µM; 360,000 tested, 2.3% active; AID 588726, 2011
# Target sequence (P9WQA3 whole entry, looked up): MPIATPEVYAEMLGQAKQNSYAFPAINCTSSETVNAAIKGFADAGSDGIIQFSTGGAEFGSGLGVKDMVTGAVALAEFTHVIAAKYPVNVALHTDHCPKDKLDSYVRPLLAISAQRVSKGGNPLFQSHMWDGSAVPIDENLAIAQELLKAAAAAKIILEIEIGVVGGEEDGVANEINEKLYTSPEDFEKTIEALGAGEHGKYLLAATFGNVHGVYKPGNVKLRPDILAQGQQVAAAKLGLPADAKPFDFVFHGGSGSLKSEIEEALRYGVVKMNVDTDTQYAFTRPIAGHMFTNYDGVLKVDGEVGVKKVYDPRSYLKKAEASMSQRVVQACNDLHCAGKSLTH
# PrP 5UTR inh – inhibition of PrP 5' UTR reporter expression; inhibition, % (no concentration beside the values); 340,000 tested, 0.35% active; cell-based PrP 5' UTR mRNA reporter, plate reader; AID 488862, 2010; in the data active = inhibition above about 52%
# PrPC surface inh – inhibitors of human cell surface prion protein PrPC, primary screen, cell-based, TR-FRET | TR-FRET read-out | inhibition, % at 13.8 µM | 370,000 tested, 0.43% active | AID 720596, 2013; in the data active = inhibition above about 24%
# GDH-TPI counter-1 – GDH-TPI coupling enzyme inhibitors, primary screen, artefact control for M. tuberculosis FBA inhibitor project, biochemical, absorbance, full deck | inhibition, % at 4.8 µM | GDH-TPI coupled enzyme counterscreen, NADH absorbance | 360,000 tested, 1.2% active | AID 588335, 2011; in the data active = inhibition above about 30%
# BJeLR viability – MLPCN primary cell-based screen for lethality selective to Ras in HRASV12 cells; BJeLR (HRASV12) viability, CellTiter-Glo ATP luminescence, 48 h; inhibition, % (test concentration not listed); 300,000 tested, 0.17% active; in the data active = inhibition above about 50%
# Mtb FBA inh conf – M. tuberculosis aldolase blockers, biochemical, fluorescence, strain H37Rv, confirmation; shares compounds with Mtb FBA inh; purified M. tuberculosis FBA, fluorescence read-out; inhibition, % at 1 µM; 5,600 tested, 78% active; AID 651616, 2012
# GDH-TPI counter-2 – GDH-TPI coupling enzyme inhibitors, artefact control for M. tuberculosis FBA inhibitor project, biochemical, fluorescence, high throughput. GDH-TPI coupled enzyme counterscreen. inhibition, % at 1 µM. 5,600 tested, 81% active. shares compounds with Mtb FBA inh; in the data active = inhibition above about 10%
# A number is an active result; – = inactive; · = not tested or not shown; + = active, no number. Cut-off read from the data, not from the text of the source, unless noted: active = inhibition above about 27%; inactive = the rest.
SMILES,PfHsp40 yeast,Mtb FBA inh,PrP 5UTR inh,PrPC surface inh,GDH-TPI counter-1,BJeLR viability,Mtb FBA inh conf,GDH-TPI counter-2
Cc1nc2ccccn2c1C(=O)N/N=C/c1ccccc1,–,–,–,–,–,–,·,·
O=C(Nc1ccc(F)cc1F)C1CCN(c2ncccn2)CC1,·,·,·,–,·,·,·,·
Cc1nc(SCc2nc3ccccc3[nH]2)c2oc3ccccc3c2n1,–,–,–,–,–,–,·,·
COc1ccc(CNC(=O)c2cnc3cc(C)ccn3c2=O)cc1,–,–,–,–,–,–,·,·
CSc1nc(NCc2ccccc2)c2c3c(sc2n1)CN(C)CC3,–,72.3,–,–,–,–,140.4,84.3
N=C1C(c2nc3ccccc3c(=O)[nH]2)=C(O)CN1CCO,–,–,–,–,–,–,·,·
Cc1ccccc1CNC(=O)C1CCCN(c2nnc(C)c3c(C)n(-c4ccccc4)nc23)C1 (stereo not given),–,27.7,–,–,–,–,110.6,104.8
COc1ccc2c(c1)CCCN2C(=O)C1CCCN(S(=O)(=O)c2cccc3cccnc23)C1 (stereo not given),·,·,·,–,·,·,·,·
CC(C)(C)NC(=O)c1ccc2nccnc2c1,–,–,–,–,–,–,·,·
COC(=O)[C@]12C[C@H](CC(=O)N3CCCC3)C(=O)N(Cc3cccc4ccccc34)C1=C[C@H](C1CCCC1)O[C@@H]2C,·,·,·,–,·,·,·,·
Cc1coc2cc3oc(=O)cc(C)c3cc12,–,–,–,–,–,–,·,·
CCN(Cc1ccccc1)S(=O)(=O)c1cc2[nH]c(=O)c(=O)[nH]c2cc1C,–,28.4,–,–,–,–,155.4,110.5
COc1cccc(/C=C/C(=O)OCC(=O)c2c(N)n(C)c(=O)n(C)c2=O)c1,–,63,–,–,–,·,86,59
CN1CCN(C(=O)CCN2C(=O)S/C(=C/c3ccc(Cl)cc3)C2=O)CC1,–,–,–,–,–,·,·,·
CCC(=O)Nc1c(C#N)c2nc3ccccc3nc2n1-c1ccccc1C,–,36,–,–,–,–,76,64
COc1ccccc1CCNC(=O)C(=O)c1cn(CC(=O)N2CCOCC2)c2ccccc12,–,80,–,–,–,–,104,85
COc1cccc(-c2c(-c3cc(OC)cc(OC)c3)n(C)c3ccc(-c4ccc5cc[nH]c5c4)cc23)c1,–,33.7,–,–,32.6,·,58.4,42.6
Cc1c(C)c2ccc(OCC(=O)NCCCn3ccnc3)cc2oc1=O,–,62,–,–,–,–,195,138
COCCCn1c2nc3ccccc3nc2c2c(=O)n(CC3CCCO3)cnc21 (stereo not given),–,79,–,–,–,–,–,–
Cc1ccc(NC(=O)c2cc3c(CO)cnc(C)c3oc2=Nc2cccc(C(N)=O)c2)cc1,–,–,–,–,–,–,·,·
COc1ccc(-c2cn3nc(SCC(=O)NC4CCCCC4)ccc3n2)cc1,–,27.5,–,–,–,–,73.6,41.3
CCN(CC)S(=O)(=O)c1ccc(-c2nnc(SCc3nnc(-c4ccc(C)cc4)o3)o2)cc1,–,–,–,–,–,–,·,·
COC(=O)[C@]12C[C@H](CC(=O)NCc3ccc(OC)c(OC)c3)C(=O)N(Cc3ccc(Cl)cc3Cl)C1=C[C@H](C(C)(C)C)O[C@@H]2C,·,·,·,–,·,·,·,·
Cc1ccc(-c2nc(C#N)c(NCCN3CCCCC3)o2)cc1,–,93.7,–,–,–,–,170.0,121.1
O=c1c2ccccc2c(/C=N/c2n[nH]c(CCCO)n2)c(O)n1-c1ccccc1Cl,–,30,–,–,–,–,73,57
N#CC1=C(N)Oc2c(ccc3cccnc23)C1c1cccnc1 (stereo not given),–,41,–,–,–,–,–,–
O=c1oc(CCCO)cc2ccc(C#Cc3ccsc3)cc12,–,57,–,–,–,·,87,73
CCOC(=O)c1cnc2oc3ccccc3n2c1=O,–,–,–,–,–,–,·,·

# Screens: PubChem BioAssay, several laboratories
